Screen size: about 320,000 compounds; about 2,100 (0.66%) were called active. Another 53% or so got no clear call; they are omitted. Calls come from the whole dose curve; as a rule, active = well fitted inhibition curve with a large enough effect in the signal ratio, with a control signal flat (not every such curve was filed as active); inconclusive = small, poorly fitted or top-dose-only effect, or effect the other way, or a change in a side signal; inactive = flat fitted curve, though single readings scatter; the % refers to the signal ratio. The sample as a whole holds a higher share of actives than the screen did.
Experiment: qHTS Assay for Lipid Storage Modulators in Drosophila S3 Cells;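 for cell number change: cells counted by Cell Tracker Red CMTPX staining in the red channel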; for lipid storage change, negative = inhibition: % is set by controls: 0 for no effect and ±100 for the full control effect
Details: BODIPY lipid droplet fluorescence, 18-24 h, cells fed with added oleic acid; cell number change: measured here: cell count max response; series mostly up to 46.1 µM
In short: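 Drosophila S3 cells loaded with oleic acid (400 uM, as added) and compounds at several concentrations; lipid droplets imaged by 488-nm laser-scanning cytometry, 500–530 nm intensity and object ratio to cell channel. Percent activity normalized to 20 uM Triacsin C.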
Potency is the fitted concentration of half-maximal effect.

Row | SMILES | Potency | cell number change [%] | lipid storage change, negative = inhibition
1 | CCn1c(CSc2nc3ccccc3s2)nnc1SCC(=O)c1ccc(O)c(O)c1 | inactive | 8.44 | 
2 | Cn1c(=O)c2sccc2n2c(CCCC(=O)Nc3ccc(F)cc3F)nnc12 | 9.2 µM (active) | -23.8 | 
3 | CCOC(=O)c1sc(NC(C)=O)nc1C | inactive |  | 
4 | O=C(c1c[nH]c(C(=O)C(Cl)(Cl)Cl)c1)c1ccccc1Cl | 25.9 µM (active) | -14.7 | 
5 | CCN1C(=O)[C@@H]2C(C(=O)c3cnccn3)=NN[C@@H]2C1=O | inactive | 10.4 | 
6 | Cc1ccc(SCc2nc3ccccc3n2CC(=O)Nc2ccc(Cl)cc2)cc1 | 11.6 µM (active) | -17.3 | 
7 | O=C(c1cc(C2CC2)nn1-c1ccccc1)N1CCN(S(=O)(=O)c2ccccc2)CC1 | 16.4 µM (active) | -11.8 | 
8 | Cc1ccccc1NS(=O)(=O)c1ccc(OCC(=O)NCc2ccccn2)cc1 | inactive | 6.59 | 
9 | O=c1[nH]c(=O)n(Cc2ccc(Oc3ccccc3)cc2)cc1Br | 18.4 µM (active) | 18.3 | 
10 | COc1cccc(NC(=O)COc2ccc(C(=O)N3CCN(C)CC3)cc2)c1 | inactive | 10.4 | 
11 | Cc1csc(NC(=O)CSc2nc(C(C)C)nc3ccccc23)n1 | 7.31 µM (active) | 6.52 | 
12 | COc1nc(N/N=C/c2ccc(-c3cccc([N+](=O)[O-])c3)o2)nc(N2CCOCC2)n1 | inactive | -9.45 | 
13 | CCOc1ccc(/C=C/c2nc(C#N)c(NCCCOC)o2)cc1 | 18.4 µM (active) | -10.5 | 
14 | CC(C)(C)OC(=O)N1CCC(C(=O)O)CC1 | inactive | 14 | 
15 | O=C(COC(=O)c1ccc(Cl)cc1[N+](=O)[O-])NC(=O)c1ccccc1 | inactive | -11.4 | 
16 | O=C(NNc1nc2c(F)cccc2s1)c1cc(=O)c2ccccc2o1 | inactive | -1.04 | 
17 | CSCCC(NC(=O)c1ccco1)C(=O)N(C)CC(=O)Nc1c(Cl)cccc1Cl (stereo unspecified) | inactive |  | 
18 | CC(Sc1ccccc1)C(=O)N1CCN(S(=O)(=O)c2ccccc2)CC1 (stereo unspecified) | 0.0103 µM (active) | 22.7 | 
19 | COc1ccc(-c2ccc(NS(=O)(=O)c3cc([N+](=O)[O-])c(C)c([N+](=O)[O-])c3)cc2)nn1 | inactive | -13.5 | 
20 | COc1cc(-n2c(=O)c3ccccc3n(CC(=O)c3ccc(Br)cc3)c2=O)cc(OC)c1OC | inactive | 7.89 | 
21 | CCCCNCC1C(Oc2ccc(Cl)cc2)C(=O)N1c1ccccc1C (stereo unspecified) | inactive |  | 
22 | COc1cc(/C=C/C(=O)O)cc(S(=O)(=O)NCCO)c1OC | inactive | -11.7 | 
23 | COC(=O)c1ccc(Cc2ccccc2)o1 | 25.9 µM (active) | 0.155 | 
24 | Cc1ccc(NC(=S)NC(CO)C(O)c2ccc([N+](=O)[O-])cc2)cc1 (stereo unspecified) | inactive | -1.73 | 

Row | SMILES | Potency | cell number change [%] | lipid storage change, negative = inhibition
25 | C[C@H](NC(=O)OCc1ccccc1)c1nnc([C@H](C)NC(=O)OCc2ccccc2)o1 | inactive | 2.65 | 
26 | COCc1nnc(NS(=O)(=O)c2ccc(C)cc2)s1 | inactive | -2.98 | 
27 | Cc1cc(Nc2ccccc2)nc(NCc2ccccc2)n1 | 8.2 µM (active) | -27.7 | 
28 | Cc1ccc(N2C(=O)C(Cl)=C(N3CCOCC3)C2=O)c(C)c1 | inactive | -6.56 | 
29 | COCCCNc1nnc(Cc2ccccc2)c2ccccc12 | inactive | -6.27 | 
30 | CC1(C)CC(C(CC(=O)Nc2nccs2)c2ccccc2)CCO1 (stereo unspecified) | inactive | -3.73 | 
31 | c1ccc(CN(Cc2ccco2)C(c2ccncc2)c2nnnn2C2CCCC2)cc1 (stereo unspecified) | inactive |  | 
32 | Cc1cc(C)c(S(=O)(=O)N2CCN(S(=O)(=O)N3CCOCC3)CC2)c(C)c1 | inactive | 9.13 | 
33 | Cc1ccc(NC(=O)c2c(O)c3ccccc3n(C)c2=O)nc1 | inactive | -15.8 | 
34 | O=C(O)C1CCCN(S(=O)(=O)c2ccc(-c3ccc(=O)[nH]n3)s2)C1 (stereo unspecified) | inactive | -7.22 | 
35 | CC(C)(C)[C@H]1CCC(=O)N([C@H](CC#N)Cc2ccccc2)CC1 | 0.326 µM (active) | -9.71 | 
36 | Cc1ccc(-c2nnn(CC(=O)O)n2)cc1 | inactive |  | 
37 | O=C(O)CSc1nnc(-c2ccc(Cl)cc2Cl)n1Cc1ccccc1 | 5.8 µM (active) | -15.2 | 
38 | Cc1nc(N2CCCCC2)sc1C(=O)c1cccc([N+](=O)[O-])c1 | inactive | -2.77 | 
39 | Cc1ccc(-n2c(SCC(=O)NNC(=S)Nc3ccccc3)nc3ccccc3c2=O)cc1 | inactive | 9.73 | 
40 | COc1ccc(C(=O)N(Cc2ccco2)Cc2cccs2)c(O)c1 | inactive | 11 | 
41 | CCOc1ccccc1C(=O)NC(CO)C(=O)O (stereo unspecified) | 20.6 µM (active) | -20.4 | 
42 | Cc1ccnc2nc(C(=O)Nc3nccs3)nn12 | inactive | -14.4 | 
43 | COc1ccc(N2C(=O)CSC2c2ccccc2)cc1 (stereo unspecified) | inactive | 14.6 | 
44 | Cc1ccc(-n2nc3c(=O)n(C(C)C(=O)NCCCc4ccccc4)nc(C)c3c2C)cc1 (stereo unspecified) | inactive | -8.4 | 
45 | CC(C)n1c(SCC(=O)N2CCN(C)CC2)nc2c1c(=O)n(C)c(=O)n2C | inactive | 1.32 | 
46 | CCN1CCN(CC(=O)Nc2ccc(N(C)C)cc2)CC1 | inactive | 14.8 | 
47 | COCCCNC(=O)c1cccs1 | inactive | 12.5 | 
48 | Cc1ccc(S(=O)(=O)N2CCOCC2)cc1NC(=O)COc1ccc(C(=O)c2ccccc2)cc1 | 7.31 µM (active) | 12.9 | 

Row | SMILES | Potency | cell number change [%] | lipid storage change, negative = inhibition
49 | CN(C)CCN(Cc1ccccc1)S(=O)(=O)c1ccc(-c2ccc(=O)[nH]n2)s1 | inactive |  | 
50 | COc1ccc(-c2nc(CCNC(=O)c3ccc(Br)o3)cs2)cc1 | inactive | 29.2 | 
51 | CC(=O)c1ccc(NC(=O)CCNC(=O)c2ccccc2Cl)cc1 | inactive |  | 
52 | Cc1ccc(C)c(-n2c(SCC(=O)O)nc3sc4c(c3c2=O)CCCC4)c1 | 0.116 µM (active) | 13 | 
53 | COCCNC(=O)C(C)Oc1ccccc1 (stereo unspecified) | inactive | 20.2 | 
54 | CC(C(=O)N1CCCC1)N(c1ccccc1)S(C)(=O)=O (stereo unspecified) | inactive | -11.5 | 
55 | NC(=O)c1nsc(C(=O)N(CC(=O)NC2CCCC2)c2cnc3ccccc3c2)c1N | inactive | -18 | 
56 | COCCSc1nnc(NC(=O)COC)s1 | 25.9 µM (active) | -16.2 | 
57 | Brc1ccccc1CN1CCC(N2CCCCC2)CC1 | inactive | -5.87 | 
58 | CCOc1ccc(NS(=O)(=O)c2ccc(C(=O)N3CC(C)OC(C)C3)cc2)cc1 (stereo unspecified) | 25.9 µM (active) | -12.2 | 
59 | CC(=O)NC(Cc1cccc(C)c1)C(=O)NC1CCN(C(=O)NCc2ccccc2)CC1 (stereo unspecified) | inactive | 5.24 | 
60 | Cc1ccc(C)c(S(=O)(=O)N2CCN(C(=O)c3cccn3C)CC2)c1 | inactive | -13.9 | 
61 | O=c1c2ccccc2nc(SCc2nc3ccccc3s2)n1CCCO | inactive | -14.5 | 
62 | COc1ccc(Cc2nnc(SCC(=O)Nc3cc(Cl)ccc3C)[nH]c2=O)cc1 | inactive | -4.71 | 
63 | COc1ccc(C(=O)/C=C/c2ccccc2)c(OC)c1 | inactive | 16.5 | 
64 | CC1CC(C)CN(S(=O)(=O)c2ccc3c(c2)C(C)(C)C(=O)N3C)C1 (stereo unspecified) | inactive | 26.4 | 
65 | CCC(C)c1ccccc1NC(=O)c1[nH]c(C)c(C(C)=O)c1C (stereo unspecified) | inactive | -4.58 | 
66 | COC(=O)c1c(C)[nH]c(C(=O)CN2C(=O)NC3(CCOc4ccccc43)C2=O)c1C (stereo unspecified) | inactive | -21.7 | 
67 | O=[N+]([O-])c1ccc(N2CCCC2)nc1N1CCCC1 | inactive | 16.9 | 
68 | CCc1ccc(NC(=O)CCC(=O)Nc2nnc(C(F)(F)F)s2)cc1 | inactive | 24.4 | 
69 | Cc1onc(-c2ccccc2Cl)c1C(=O)NCCCc1ccccc1 | inactive | -24 | 
70 | CN(C(=O)c1ccc(S(=O)(=O)N2CCCC2)cc1)C1CCCCC1 | inactive | -9.06 | 
71 | Cc1ccc(C(=O)c2nc(C(=O)NCCO)nc3ccccc23)cc1 | inactive | 10.6 | 
72 | N=c1c(C(=O)NCCN2CCOCC2)cc2c(=O)n3ccccc3nc2n1CCc1ccccc1 | inactive | 15.8 | 

Row | SMILES | Potency | cell number change [%] | lipid storage change, negative = inhibition
73 | CCOC(=O)N1CCN(C(=O)C(C)N(c2ccccc2)S(C)(=O)=O)CC1 (stereo unspecified) | inactive | 2.57 | 
74 | CCCCCN(C(=O)CCC(=O)OC(C)C(=O)NCc1ccccc1)c1c(N)n(CCCC)c(=O)[nH]c1=O (stereo unspecified) |  | -30.3 | 4.2% [at 0.0737 µM] (inactive)
75 | O=[N+]([O-])c1cc([N+](=O)[O-])c2n[nH]c(-c3ccccc3)c2c1 | inactive | 17.9 | 
76 | COc1ccc(/C=C(\C#N)C(=O)c2c(C)[nH]c3ccccc23)cc1OC | inactive |  | 
77 | O=C1Nc2ccc(Cl)cc2C(C#CC2CC2)(C(F)(F)F)O1 (stereo unspecified) | 9.2 µM (active) | -25.6 | 
78 | COc1ccc(NS(=O)(=O)c2ccc(C)c(C(=O)N(C)Cc3ccc(OC)cc3OC)c2)cc1 |  |  | -11.3% [at 0.0737 µM] (inactive)
79 | O=C(Nc1nc2c(F)cc(F)cc2s1)c1ccc2c(c1)OCCO2 | inactive | 6.09 | 
80 | CCCNC(=S)Nc1ccc(Cl)cc1C | inactive | -19.9 | 
81 | CCOc1ccc(NC(=O)COc2ccc3c(c2)CCC3)cc1OC | inactive | -12.3 | 
82 | Cc1ccc(C(=O)NCc2ccco2)cc1S(=O)(=O)N1CCOCC1 | inactive | -14.2 | 
83 | COc1ccccc1C(=O)Nc1ccc2[nH]ncc2c1 | inactive | 0.824 | 
84 | Cc1ccc(-c2c(C(=O)N/N=C/c3cccs3)nnn2-c2nonc2N)cc1 | inactive | -27.4 | 
85 | O=[N+]([O-])C1=CC=C2C(=NC3(CCCCC3)N2O)C1=NCCO | inactive | -8.38 | 
86 | CN1CCC(N(C)C(=O)c2ccc(Cl)c(S(=O)(=O)N3CCCCC3)c2)CC1 | 14.6 µM (active) | -2.26 | 
87 | Cc1ccc(NC(=O)C2(N(C(=O)Cn3nnnc3N)c3ccc(C)cc3)CCCCC2)cc1 | inactive | -7.84 | 
88 | C/C(N)=C(/C#N)C(=O)CSc1nnc(-c2ccc3c(c2)OCO3)o1 | inactive | 22.5 | 
89 | CC(C)(C)c1ccc(OC(=O)Cn2c(C(F)(F)F)nc3ccccc32)cc1 | 13 µM (active) | -15.3 | 
90 | O=C1N(CC(=O)N2CCc3ccccc32)CCN1Cc1ccc(Cl)cc1 | inactive |  | 
91 | Cc1cc(C)c(C#N)c(SCCN2CCCCC2)n1 | inactive | -24.3 | 
92 | Cc1cc(C)cc(OCCNC(=O)c2ccc(Br)cc2)c1 | inactive | 5.31 | 
93 | CC(=O)c1cn(CC(=O)NCC2CCCO2)c2ccccc12 (stereo unspecified) | inactive | 3.78 | 

Source: PubChem BioAssay AID2685 (National Center for Advancing Translational Sciences (NCATS), 2010)
